The source made the active and inactive calls.
Experiments:
[1] = optical density shifts of acrAB sulA E. coli – strain DRC41, OD650, 48 h, E. coli filamentation inducer project, primary screen (AID 1152); settings: higher = more signal, called active from +8 up or from −8 down;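 also: E. coli MC1000 strain DRC41 lacking acrAB efflux pump and sulA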
[2] = probe aLefty1 binding on compound microarray – biochemical, small-molecule microarray, 635/667 nm fluorescence, primary screen (AID 1153); settings: higher = more signal;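 also: score merges spot fluorescence with signal-to-noise ratio from the scanned slide images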
[3] = plasmodial surface anion channel blockers, osmotic lysis – cell-based, P. falciparum Indochina, OD700, 1 h, primary screen (AID 1154); settings: P. falciparum Indochina infected RBC osmotic lysis, higher = more signal, called active from +8 up or from −8 down
[4] = plasmodial surface anion channel blockers, osmotic lysis – cell-based, P. falciparum Indochina, OD700, 2 h, primary screen (AID 1155);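 also: lysis reports solute entry through the parasite surface anion channel PSAC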; settings: P. falciparum Indochina infected erythrocytes, higher = more signal, called active from +8 up or from −8 down
[5] = changes in parasitized red cell lysis, either direction – P. falciparum Indochina, OD700, 3 h, PSAC antagonist project, primary screen (AID 1156); settings: P. falciparum-infected erythrocytes, osmotic lysis, higher = more signal, called active from +8 up or from −8 down
[6] = plasmodial surface anion channel blockers, osmotic lysis – cell-based, P. falciparum Indochina, OD700, 18 h, primary screen (AID 1157); settings: P. falciparum Indochina infected erythrocytes, osmotic lysis OD700, 18 h; higher = more signal, called active from +8 up or from −8 down
[7] = S6 kinase pathway phospho-S6 level changes – cell-based, A549, cytoblot, luminescence, serum-stimulated, primary screen (AID 1158); settings: 5 h, higher = more signal;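 also: serum-stimulated A549 lung adenocarcinoma cells; signal is phosphorylated S6 detected by cytoblot immunostaining with HRP secondary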
[8] = target: NADPH oxidase 2 (Homo sapiens) (UniProt P04839); assay: compounds shifting NOX2 Amplex Red fluorescence – cell-based, HEK293-NOX2, PMA-stimulated, NOX inhibitor project, primary screen (AID 1159); settings: 45 min, higher = more signal, called active from +8 up or from −8 down; also: test concentration not given here
NADPH oxidase 2 (Homo sapiens), sequence (P04839 whole entry, looked up): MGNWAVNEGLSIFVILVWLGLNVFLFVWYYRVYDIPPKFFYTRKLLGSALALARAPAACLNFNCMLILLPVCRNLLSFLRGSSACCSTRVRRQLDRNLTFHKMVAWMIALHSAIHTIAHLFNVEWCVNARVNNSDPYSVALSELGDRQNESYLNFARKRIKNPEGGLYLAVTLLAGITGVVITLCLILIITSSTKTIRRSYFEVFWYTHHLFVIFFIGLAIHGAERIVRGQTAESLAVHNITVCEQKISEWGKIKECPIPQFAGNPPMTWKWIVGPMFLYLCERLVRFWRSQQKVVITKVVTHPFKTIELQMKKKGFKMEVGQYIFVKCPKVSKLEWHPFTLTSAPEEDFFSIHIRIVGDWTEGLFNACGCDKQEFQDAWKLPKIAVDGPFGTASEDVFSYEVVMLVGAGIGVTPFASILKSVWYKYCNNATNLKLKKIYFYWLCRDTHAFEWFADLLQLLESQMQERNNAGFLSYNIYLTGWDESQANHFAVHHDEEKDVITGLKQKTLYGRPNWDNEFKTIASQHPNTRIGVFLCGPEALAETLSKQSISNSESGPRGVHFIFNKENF

[9] = target: NADPH oxidase 4 (Homo sapiens) (UniProt Q9NPH5); assay: compounds shifting NOX4 Amplex Red fluorescence – cell-based, HEK293-NOX4, tetracycline-induced, NOX inhibitor project, primary screen (AID 1160); settings: HEK293-NOX4, Amplex Red H2O2 fluorescence, 45 min; higher = more signal, called active from +8 up or from −8 down
NADPH oxidase 4 (Homo sapiens), sequence (Q9NPH5 whole entry, looked up): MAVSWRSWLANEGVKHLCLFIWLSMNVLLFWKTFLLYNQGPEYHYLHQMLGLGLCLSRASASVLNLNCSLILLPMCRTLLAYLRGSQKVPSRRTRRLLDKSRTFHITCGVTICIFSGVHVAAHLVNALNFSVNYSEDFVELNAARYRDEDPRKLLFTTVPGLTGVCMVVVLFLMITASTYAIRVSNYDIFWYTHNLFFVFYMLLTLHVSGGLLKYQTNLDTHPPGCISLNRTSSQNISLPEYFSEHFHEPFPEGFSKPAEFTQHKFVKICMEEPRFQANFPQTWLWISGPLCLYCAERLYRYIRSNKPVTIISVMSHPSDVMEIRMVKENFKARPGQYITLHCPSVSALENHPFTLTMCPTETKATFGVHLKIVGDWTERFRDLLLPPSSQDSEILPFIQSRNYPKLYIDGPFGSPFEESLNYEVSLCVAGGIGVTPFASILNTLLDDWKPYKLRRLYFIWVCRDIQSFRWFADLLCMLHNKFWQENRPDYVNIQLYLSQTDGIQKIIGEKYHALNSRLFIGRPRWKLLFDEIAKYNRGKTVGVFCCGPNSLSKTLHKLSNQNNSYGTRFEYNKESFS

[10] = target: NADPH oxidase 5 (Homo sapiens) (UniProt Q96PH1); assay: compounds shifting NOX5 Amplex Red fluorescence – cell-based, HEK293-NOX5, NOX inhibitor project, primary screen (AID 1161); settings: HEK293-NOX5, ionomycin, 45 min, higher = more signal
NADPH oxidase 5 (Homo sapiens), sequence (Q96PH1 whole entry, looked up): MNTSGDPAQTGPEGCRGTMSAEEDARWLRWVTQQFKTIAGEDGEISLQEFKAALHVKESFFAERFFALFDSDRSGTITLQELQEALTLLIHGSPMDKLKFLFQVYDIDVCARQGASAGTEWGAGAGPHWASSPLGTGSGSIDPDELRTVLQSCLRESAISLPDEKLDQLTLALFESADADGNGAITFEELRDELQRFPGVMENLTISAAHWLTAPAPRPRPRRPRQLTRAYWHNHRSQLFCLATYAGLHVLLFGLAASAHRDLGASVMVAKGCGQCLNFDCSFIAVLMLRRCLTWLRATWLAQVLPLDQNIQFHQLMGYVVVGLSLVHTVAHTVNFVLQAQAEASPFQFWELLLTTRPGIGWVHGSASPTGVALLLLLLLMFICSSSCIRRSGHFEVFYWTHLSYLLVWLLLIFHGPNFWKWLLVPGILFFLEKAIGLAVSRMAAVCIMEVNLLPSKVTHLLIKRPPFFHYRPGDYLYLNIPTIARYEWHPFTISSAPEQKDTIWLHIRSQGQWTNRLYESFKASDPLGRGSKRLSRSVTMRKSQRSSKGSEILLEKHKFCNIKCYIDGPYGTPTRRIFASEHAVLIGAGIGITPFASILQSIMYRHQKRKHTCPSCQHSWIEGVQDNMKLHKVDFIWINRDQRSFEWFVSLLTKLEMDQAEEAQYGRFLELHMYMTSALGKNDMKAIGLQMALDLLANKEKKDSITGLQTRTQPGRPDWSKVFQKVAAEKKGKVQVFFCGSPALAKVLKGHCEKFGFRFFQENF

[11] = compound effects on lung adenocarcinoma cell viability – A549, calcein-AM fluorescence, 48 h, basal, profiling panel (AID 1162); settings: higher = more signal; also: test concentration not given here
[12] = compound effects on differentiated 3T3-L1 adipocyte viability – cell-based, 3T3-L1 adipocytes, calcein-AM fluorescence, 48 h, basal, profiling panel (AID 1163); settings: 3T3-L1 adipocytes viability, higher = more signal; also: test concentration not given here
[13] = compound effects on hepatocellular carcinoma cell viability – HepG2, calcein-AM fluorescence, 48 h, basal, profiling panel (AID 1164); settings: higher = more signal; also: test concentration not given here
[14] = compound effects on multiple myeloma cell viability – MM1S, calcein-AM fluorescence, 48 h, basal, profiling panel (AID 1165); settings: higher = more signal;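 also: viability of MM1S multiple myeloma cells under basal unstimulated conditions; test concentration not given here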
[15] = calcein-AM signal in unstimulated myeloma cells – cell-based, calcein-AM fluorescence, 48 h, PK04 Diversity Set, profiling panel (AID 1166); settings: RPMI8226 myeloma viability, higher = more signal;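 also: cells grown under basal conditions without added stimulus; test concentration not given here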
[16] = JC-1 mitochondrial signal, unstimulated HepG2 cells – cell-based, JC-1 fluorescence, 24 h, 100 nL compound, profiling panel (AID 1167); settings: HepG2 mitochondrial potential, higher = more signal; also: test concentration not given here
[17] = JC-1 mitochondrial signal, unstimulated adipocytes – cell-based, JC-1 fluorescence, 3T3-L1 adipocytes, 24 h, 100 nL compound, profiling panel (AID 1168); settings: JC-1 mitochondrial fluorescence, higher = more signal, called active from +8 up or from −8 down; also: test concentration not given here
[18] = JC-1 mitochondrial signal, unstimulated myeloma cells – cell-based, JC-1 fluorescence, RPMI8226, 24 h, 100 nL compound, profiling panel (AID 1169); settings: JC-1 mitochondrial potential fluorescence, higher = more signal; also: test concentration not given here
[19] = JC-1 mitochondrial signal, unstimulated MM1S myeloma – cell-based, JC-1 fluorescence, 24 h, 100 nL compound, profiling panel (AID 1170); settings: MM1S mitochondrial potential, higher = more signal; also: test concentration not given here
[20] = resazurin metabolic signal in A549 cells – cell-based, resazurin fluorescence, 24 h, PK04 Diversity Set, profiling panel (AID 1171); settings: A549 viability, higher = more signal, called active from +8 up or from −8 down; also: test concentration not given here

| Structure (SMILES) | z-score [1] | composite z-score [2] | z-score [3] | z-score [4] | z-score [5] | z-score [6] | z-score [7] | z-score [8] | z-score [9] | z-score [10] | z-score [11] | z-score [12] | z-score [13] | z-score [14] | z-score [15] | z-score [16] | z-score [17] | z-score [18] | z-score [19] | z-score [20] |
| --- | --- | --- | --- | --- | --- | --- | --- | --- | --- | --- | --- | --- | --- | --- | --- | --- | --- | --- | --- | --- |
| C=C(COC)C(=O)CC[C@@H](OC(=O)c1cccnc1)c1cccc(OCCO)c1 | 0.857 (inactive) | 0.571 | 13.9 (active) | 1.86 (inactive) | 1.21 (inactive) | 0.454 (inactive) | 0.28 | -3.15 (inactive) | -0.703 (inactive) | -1.33 | -0.0547 | 0.627 | -0.714 | -3.31 | -1.71 | 0.082 | 0.195 (inactive) | -0.26 | -1.78 | 0.9 (inactive) |
| CC(C)[Si](C#CCCCC#N)(O[C@H](c1ccccc1)c1cn([C@H](C)c2ccccc2)nn1)C(C)C | 1.03 (inactive) | -0.0984 | 1.66 (inactive) | 0.878 (inactive) | 0.0478 (inactive) | 0.211 (inactive) | 0.147 | 1.19 (inactive) | 0.406 (inactive) | 0.255 | -1.38 | -0.348 | 0.571 | -0.057 | -2.68 | 6.54 | -0.289 (inactive) | 0.0785 | -0.733 | 1.07 (inactive) |
| CC(C)[C@@H](C(=O)O)n1cc(-c2ccccc2)nn1 | -1.08 (inactive) | 0.241 | 0.354 (inactive) | 0.217 (inactive) | -0.406 (inactive) | 0.0394 (inactive) | -0.299 | -0.7 (inactive) | 0.521 (inactive) | -0.167 | -0.633 | -0.582 | -0.354 | -0.117 | -0.887 | -1.36 | -1.2 (inactive) | 0.00787 | 0.00093 | -0.423 (inactive) |
| CCCCC=C[C@@H](NC(=O)c1ccc(C(F)(F)F)cc1)c1ccccc1 | -1.96 (inactive) | -0.112 | 5.47 (inactive) | 0.895 (inactive) | -0.427 (inactive) | 0.373 (inactive) | -0.0311 | -1.51 (inactive) | -1.37 (inactive) | 1.1 | -1.13 | -1.28 | -0.63 | -0.978 | -2.53 | -1.65 | -1.12 (inactive) | -0.169 | -1.27 | 2.14 (inactive) |
| CCCC=C(CCC)[C@@H](NS(=O)(=O)c1ccc(Cl)cc1)c1ccccc1 | -2.04 (inactive) | 0.345 | 1.02 (inactive) | 0.1 (inactive) | 1.16 (inactive) | 0.814 (inactive) | 0.717 | -1.64 (inactive) | -3.24 (inactive) | 1.59 | -1.61 | -0.224 | -1.42 | -1.18 | -3.77 | -3.69 | 0.0744 (inactive) | -0.372 | -0.676 | 2.17 (inactive) |
| CC1CC/C=C\[C@H]2OC34C=CCN(c5ccc(Cl)cc5)C(=O)[C@H]3N(CCCO)C(=O)[C@]4(C)C2C(=O)O1 (stereo not given in full) | -0.836 (inactive) | 0.135 | 0.113 (inactive) | 0.66 (inactive) | -0.338 (inactive) | 0.356 (inactive) | -0.264 | 1.5 (inactive) | -1.22 (inactive) | 2.34 | 0.606 | 0.208 | -0.865 | 1.04 | 0.338 | -0.713 | -0.887 (inactive) | -0.294 | 1.86 | -0.6 (inactive) |
| C=CCOC(=O)[C@H]1[C@@H]2C(=O)O[C@@H](c3ccccc3)[C@@H](c3ccccc3)N2[C@@H](c2ccc(OCCOC(=O)[C@H]3C[C@H]4C(=O)NCC(=O)N4[C@H]3c3ccc(O)cc3)cc2)[C@]12C(=O)Nc1ccc(I)cc12 | 0.345 (inactive) | 0.0359 | 2.6 (inactive) | 2.66 (inactive) | 1.02 (inactive) | 1.33 (inactive) | 0.839 | 1.54 (inactive) | 1.5 (inactive) | 1.22 | -0.362 | 0.34 | 1.78 | 0.782 | 0.483 | -1.63 | 0.266 (inactive) | -0.398 | -1.43 | 0.144 (inactive) |
| C=CCNC(=O)[C@@H]1[C@H]2C(=O)O[C@H](c3ccccc3)[C@H](c3ccccc3)N2[C@H](c2ccccc2OCCO)[C@@]12C(=O)N(C(=O)OCCOC)c1ccc(C#CCCO)cc12 | -0.288 (inactive) | 0.209 | 2.62 (inactive) | 1.15 (inactive) | 0.123 (inactive) | 0.167 (inactive) | 0.568 | 1.57 (inactive) | 1.31 (inactive) | 0.165 | 0.614 | 0.393 | 1.53 | -0.02 | -0.615 | -0.332 | 0.507 (inactive) | -0.868 | -1.46 | -0.0256 (inactive) |

From PubChem BioAssay
